Values joined by “and” are separate entries in the source; they are usually repeats but may differ in a detail not shown here. Identical values can stand only once. For part of these data: Potency and affinity values are given separately. Active and inactive are the calls of the source.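 The calls were made as follows, unless noted: active = primary screen inhibitor hit that blocks the TRPC4 channel at some tested dose, yielding a dose curve; inactive = the rest.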
Columns and labels:
[1] = tested on: TRPC4 beta (transient receptor potential cation channel C4), mouse; assay: TRPC4 cation channel opening, retest – cell-based, Fluo4 calcium, HEK293 TRPC4beta/mu-opioid, duplicates, 10 µM, confirmation (AID 2426;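 active = fluorescence ratio normalized to control raised more than 50% in primary screen plus both repeat runs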;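 as to activation: percent rise of integrated ratio over buffer wells lacking compound which define 0%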); details: Fluo4 calcium fluorescence, at 10 µM; active compounds read high
[2] = tested on: transient receptor potential cation channel C4 beta (TRPC4), mouse; assay: TRPC4 cation channel opening, second retest – cell-based, second round, Fluo4, HEK293 TRPC4beta/mu-opioid, 1 µM, confirmation (AID 2461;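 active = primary screen active and over 50% activation in each of two duplicate runs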;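 as to activation: 0% = wells without test compound as baseline of integrated fluorescence ratio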); details: Fluo4 calcium fluorescence, at 1 µM; active compounds read high
[3] = tested on: TRPC4 (transient receptor potential cation channel C4 beta), mouse; assay: potentiation of DAMGO EC20 TRPC4 response – cell-based, second round, Fluo-4, HEK293 TRPC4beta/mu-opioid, 1 µM, confirmation (AID 2554;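 active = primary screen hit whose fluorescence ratio, in both repeats, exceeds the weak agonist control mean by 3 SD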); details: DAMGO EC20, Fluo-4 calcium flux, at 1 µM; active compounds read high
[4] = tested on: TRPC4 beta (transient receptor potential cation channel C4), mouse; assay: potentiation of DAMGO EC20 TRPC4 response – cell-based, Fluo-4, HEK293 TRPC4beta/mu-opioid, confirmation (AID 2555;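 active = primary screen hit whose calcium fluorescence ratio, in both repeats, exceeds the weak agonist control mean by 3 SD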); details: DAMGO EC20, Fluo-4 calcium flux, at 10 µM; active compounds read high
[5] = target: Short transient receptor potential channel 4 (Mus musculus) (UniProt Q9QUQ5); assay: blockers of DAMGO-evoked TRPC4 calcium flux – cell-based, Fluo4, HEK293 TRPC4beta/mu-opioid, confirmation (AID 2636;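 active = calcium signal cut by more than 3 SD below the full-agonist control yet still positive, in both repeats and the earlier primary screen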); details: at 10 µM; active compounds read high
Chain of Short transient receptor potential channel 4 (Mus musculus) (Q9QUQ5 whole entry, looked up): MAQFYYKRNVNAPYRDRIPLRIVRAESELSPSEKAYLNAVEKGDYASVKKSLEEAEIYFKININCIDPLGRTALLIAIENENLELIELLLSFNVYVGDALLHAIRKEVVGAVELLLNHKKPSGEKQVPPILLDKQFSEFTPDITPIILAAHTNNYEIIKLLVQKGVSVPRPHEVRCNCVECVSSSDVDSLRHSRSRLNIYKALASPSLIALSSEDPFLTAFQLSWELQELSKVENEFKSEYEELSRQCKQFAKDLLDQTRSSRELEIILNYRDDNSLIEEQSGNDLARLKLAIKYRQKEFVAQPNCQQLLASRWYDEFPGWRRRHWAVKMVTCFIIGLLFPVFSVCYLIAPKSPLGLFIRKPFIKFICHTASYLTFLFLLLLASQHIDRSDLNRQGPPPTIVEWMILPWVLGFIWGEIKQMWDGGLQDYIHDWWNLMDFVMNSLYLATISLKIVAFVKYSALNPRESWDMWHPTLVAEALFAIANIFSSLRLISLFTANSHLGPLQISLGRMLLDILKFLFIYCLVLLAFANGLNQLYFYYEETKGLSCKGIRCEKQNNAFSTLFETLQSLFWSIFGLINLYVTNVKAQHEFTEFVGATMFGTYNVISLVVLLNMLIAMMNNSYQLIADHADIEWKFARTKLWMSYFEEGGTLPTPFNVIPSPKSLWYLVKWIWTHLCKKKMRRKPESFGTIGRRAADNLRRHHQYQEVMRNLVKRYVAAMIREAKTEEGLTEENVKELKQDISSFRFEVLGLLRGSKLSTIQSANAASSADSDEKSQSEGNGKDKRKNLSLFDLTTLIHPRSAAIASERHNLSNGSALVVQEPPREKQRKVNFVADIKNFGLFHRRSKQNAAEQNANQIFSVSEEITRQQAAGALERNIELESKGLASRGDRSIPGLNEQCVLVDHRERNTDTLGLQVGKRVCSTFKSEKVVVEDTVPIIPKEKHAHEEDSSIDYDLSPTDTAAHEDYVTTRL

[6] = target: Short transient receptor potential channel 4 (Mus musculus) (UniProt Q9QUQ5); assay: blockers of DAMGO-evoked TRPC4 calcium flux – cell-based, second round, Fluo4, HEK293 TRPC4beta/mu-opioid, 1 µM, confirmation (AID 2637;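 active = calcium signal ratio cut to more than 3 SD under the fully stimulated control mean yet still positive, in both repeats and the primary screen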); details: at 1 µM; active compounds read high
[7] = target: Short transient receptor potential channel 4 (Mus musculus) (UniProt Q9QUQ5); assay: potentiation of DAMGO-evoked TRPC4 calcium signal – cell-based, HEK293 TRPC4/mu-opioid, Fluo-4 calcium, EC20 DAMGO, dose response (AID 434941;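 active = earlier screen potentiator hit that boosts the TRPC4 ion channel at some dose, with a dose response; inactive = no potentiation, no dose response, or not a prior hit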;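 also: calcium entry triggered by an EC20 dose of DAMGO at the co-expressed mu-opioid receptor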)
[8] = target: Short transient receptor potential channel 4 (Mus musculus) (UniProt Q9QUQ5); assay: block of DAMGO-driven TRPC4 calcium entry – cell-based, HEK293 TRPC4/mu-opioid, Fluo-4 calcium, dose response (AID 434942)
[9] = target: Short transient receptor potential channel 6 (Mus musculus) (UniProt Q61143); assay: TRPC6 blockade by TRPC4 inhibitor hits – cell-based, HEK293, membrane potential dye, duplicate, selectivity assay for TRPC4 inhibitor project, confirmation (AID 434948;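 active = active in primary screen and both duplicates, each dropping signal beyond three positive-control SD with fluorescence still positive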); details: HEK293 TRPC6, membrane potential dye fluorescence, at 10 µM, stimulated with maximal-effect acetylcholine; active compounds read high
Chain of Short transient receptor potential channel 6 (Mus musculus) (Q61143 whole entry, looked up): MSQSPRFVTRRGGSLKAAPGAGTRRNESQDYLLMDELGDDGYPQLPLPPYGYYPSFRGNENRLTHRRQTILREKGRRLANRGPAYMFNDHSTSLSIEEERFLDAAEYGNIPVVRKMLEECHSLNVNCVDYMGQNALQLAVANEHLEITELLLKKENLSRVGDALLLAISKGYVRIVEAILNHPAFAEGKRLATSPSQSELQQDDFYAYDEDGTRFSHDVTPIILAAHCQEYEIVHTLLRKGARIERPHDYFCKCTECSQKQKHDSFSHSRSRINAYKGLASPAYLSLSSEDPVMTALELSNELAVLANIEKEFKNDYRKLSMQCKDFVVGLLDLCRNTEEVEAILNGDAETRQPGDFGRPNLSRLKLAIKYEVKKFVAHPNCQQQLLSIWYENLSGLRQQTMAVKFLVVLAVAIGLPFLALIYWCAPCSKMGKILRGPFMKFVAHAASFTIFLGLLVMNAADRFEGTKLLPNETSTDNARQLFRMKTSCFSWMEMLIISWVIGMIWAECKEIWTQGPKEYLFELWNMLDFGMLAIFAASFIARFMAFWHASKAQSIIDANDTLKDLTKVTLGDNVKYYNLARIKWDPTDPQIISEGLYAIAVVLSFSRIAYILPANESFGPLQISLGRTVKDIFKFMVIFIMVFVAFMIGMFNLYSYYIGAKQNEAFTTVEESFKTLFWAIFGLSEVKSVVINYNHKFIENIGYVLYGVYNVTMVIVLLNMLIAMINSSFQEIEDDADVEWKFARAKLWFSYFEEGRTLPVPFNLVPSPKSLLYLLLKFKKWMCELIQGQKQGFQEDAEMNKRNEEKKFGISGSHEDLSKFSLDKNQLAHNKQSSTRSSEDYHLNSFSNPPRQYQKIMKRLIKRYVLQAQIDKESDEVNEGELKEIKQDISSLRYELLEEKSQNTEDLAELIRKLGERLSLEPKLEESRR

[10] = target: Short transient receptor potential channel 6 (Mus musculus) (UniProt Q61143); assay: TRPC6 opening by TRPC4 activator hits – cell-based, HEK293, membrane potential dye, duplicate, selectivity assay for TRPC4 activator project, confirmation (AID 434950;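 active = membrane potential signal rise above negative control mean plus 3 SD in both duplicates, also active in the earlier TRPC4 screen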;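 as to activation: 0% = buffer only wells and 100% = acetylcholine maximal-effect wells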); details: HEK293 TRPC6, membrane potential fluorescence, at 10 µM; activation: active compounds read high; outcome: activation
[11] = target: Short transient receptor potential channel 6 (Mus musculus) (UniProt Q61143); assay: positive modulators of mouse TRPC6 channel – HEK293 cells, membrane potential dye, duplicate, selectivity assay for TRPC4 potentiator project, confirmation (AID 434952;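 active = compound raising the membrane signal above positive-control mean plus 3 SD in both repeats, and a primary screen hit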); details: HEK293 TRPC6, membrane potential dye fluorescence, at 10 µM, maximal acetylcholine added after compound; active compounds read high
[12] = target: Short transient receptor potential channel 4 (Mus musculus) (UniProt Q9QUQ5); assay: calcium flux activators in TRPC4/5HT1a cells, counter-screen for TRPC4 activator project, cell-based, second counter screen, HEK293 TRPC4/5HT1a, Fluo-4 (AID 434977;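 active = calcium signal rise above buffer-control mean plus 5 SD in both duplicates, and also a hit in the primary screen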;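 as to activation: plate controls were assay buffer for no effect and maximal serotonin response for full effect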); details: Fluo-4 calcium flux, at 10 µM; active compounds read high
[13] = serotonin-gated TRPC4 signal block – cell-based, second counter screen, HEK293 TRPC4/5HT1a, Fluo-4, counter-screen for TRPC4 inhibitor project, confirmation (AID 434978;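 active = primary screen active whose calcium signal fell more than 3 SD beyond the full-serotonin control mean in both duplicate plates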;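 also: serotonin given first at submaximal then at maximal dose after compound preincubation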); details: Fluo-4 calcium flux, at 10 µM, serotonin added to trigger calcium flux; active compounds read high
[14] = tested on: TRPC4 (mouse), co-expressed with 5HT1a in HEK293; assay: enhancement of serotonin-evoked TRPC4 response – cell-based, second counter screen, HEK293 TRPC4/5HT1a, Fluo-4, counter-screen for TRPC4 potentiator project, confirmation (AID 434979;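 active = signal rise over 3 SD above mean of control wells given weak agonist, in both repeats and first screen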); details: Fluo-4 calcium flux, at 10 µM, serotonin added at its EC20 dose; active compounds read high
[15] = nonspecific calcium rise without TRPC4 – cell-based, HEK293 mu-opioid receptor line, counter-screen for TRPC4 activator project, confirmation (AID 449723;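 active = hit in primary screen, with calcium signal over 5 SD above buffer well mean in both duplicates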;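 also: counter screen cells carry the mu-opioid receptor alone and lack TRPC4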); details: HEK293 mu-opioid cells, Fluo-4 calcium fluorescence, at 10 µM; active compounds read high
[16] = nonspecific potentiation of DAMGO calcium response – cell-based, HEK293 mu-opioid receptor line, counter-screen for TRPC4 allosteric potentiator project, confirmation (AID 449724;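 active = calcium signal rise more than 3 SD above the low-dose agonist control mean, in both duplicate plates and the primary screen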); details: HEK293 mu-opioid receptor cells, Fluo-4 calcium flux, at 10 µM, compound added before EC20 DAMGO stimulus; active compounds read high

Measured: activation

COc1c2c(cc3c1C(CC(O)Cc1ccccc1)N(C)CC3)OCO2 (stereo not given)
active: [1] 110% | [10] 43%
inactive: [2] | [3] | [4] | [5] | [6] | [7] | [8] | [9] | [11] | [12] | [13] | [14] | [15] | [16]

CN(C)CCCN(C(=O)c1ccc(S(=O)(=O)N2CCc3ccccc3C2)cc1)c1nc2c(F)cc(F)cc2s1
active: [1] 73%
inactive: [2] | [3] | [4] | [5] | [6] | [7] | [8] | [9] | [10] | [11] | [12] | [13] | [14] | [15] | [16]

CCOc1ccc(S(=O)(=O)Nc2cccc(C(=O)NCC(c3ccccc3)N(C)C)c2)cc1 (stereo not given)
active: [1] 255% | [10] 43%
inactive: [2] | [3] | [4] | [5] | [6] | [7] | [8] | [9] | [11] | [12] | [13] | [14] | [15] | [16]

COc1ccc(CN2CCC(n3nccc3NC(=O)CCc3ccccc3)CC2)c(C)c1C
active: [1] 68% | [10] 72%
inactive: [2] | [3] | [4] | [5] | [6] | [7] | [8] | [9] | [11] | [12] | [13] | [14] | [15] | [16]

COc1ccc(F)cc1CN1CCN(C(=O)CCC(=O)Nc2nnc(C(C)C)s2)CC1
active: [10] 41.5%
inactive: [1] | [2] | [3] | [4] | [5] | [6] | [7] | [8] | [9] | [11] | [12] | [13] | [14] | [15] | [16]

Fc1ccc(-c2nn(-c3ccccc3)cc2CNCc2ccccc2)cc1
inactive: [1] | [2] | [3] | [4] | [5] | [6] | [7] | [8] | [9] | [10] | [11] | [12] | [13] | [14] | [15] | [16]

O=C(CC(=O)c1c(F)cccc1Cl)c1ccccc1O
inactive: [2] | [3] | [4] | [5] | [6] | [7] | [8] | [9] | [11] | [13] | [14] | [16]
active: [1] 157% | [10] 37% | [12] 98.7% | [15] 33.3%

CN(C)C(CNC(=S)Nc1ccccc1Cl)c1cccnc1 (stereo not given)
active: [1] 109% | [2] 144%
inactive: [3] | [4] | [5] | [6] | [7] | [8] | [9] | [10] | [11] | [12] | [13] | [14] | [15] | [16]

CC(COc1ccccc1)N1CCC(CO)(CCc2ccccc2)CC1 (stereo not given)
active: [10] 95.5%
inactive: [1] | [2] | [3] | [4] | [5] | [6] | [7] | [8] | [9] | [11] | [12] | [13] | [14] | [15] | [16]

CC(=O)OCC[N+](C)(C)C
active: [1] 128% and 146% | [2] 81% and 93% | [10] 91.5% and 116% | [12] 110% and 105% | [15] 101% and 102%
inactive: [3] | [4] | [5] | [6] | [7] | [8] | [9] | [11] | [13] | [14] | [16]

S=C(NCCc1cnc[nH]1)NC1CCCC1
active: [1] 220% | [2] 135% | [12] 79.6%
inactive: [3] | [4] | [5] | [6] | [7] | [8] | [9] | [10] | [11] | [13] | [14] | [15] | [16]

CCOC(=O)C1(CCOc2ccccc2)CCN(Cc2cc(OC)ccc2OC)CC1
inactive: [2] | [3] | [4] | [5] | [6] | [7] | [8] | [9] | [11] | [12] | [13] | [14] | [15] | [16]
active: [1] 68% | [10] 118%

CCn1cc(CNCc2cn(-c3ccccc3C)nc2-c2ccc(OC)c(F)c2)cn1
active: [1] 163% | [2] 74%
inactive: [3] | [4] | [5] | [6] | [7] | [8] | [9] | [10] | [11] | [12] | [13] | [14] | [15] | [16]

CN(C)C(CNC(=O)NC1CCCCC1)c1cccnc1 (stereo not given)
inactive: [3] | [4] | [5] | [6] | [7] | [8] | [9] | [11] | [12] | [13] | [14] | [15] | [16]
active: [1] 79% | [2] 98% | [10] 29.5%

Cc1ccccc1C(=O)NNC(=S)NC(=O)COc1ccccc1
active: [1] 180% | [12] 127% | [15] 43.2%
inactive: [2] | [3] | [4] | [5] | [6] | [7] | [8] | [9] | [10] | [11] | [13] | [14] | [16]

Source: PubChem BioAssay
